From PubChem
Most compounds without a hit are left out; they make up all but 22% or so of the library.
CYP2C9 inhib = inhibitors of human CYP2C9; AID 777; CYP2C9 Supersomes, luciferin-H conversion, luminescence; hit rate 20% among 96,000; inhibition, % at 5 µM;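 active means blocking of liver enzyme CYP2C9 beyond about 50% at 5 µM, limit read from the data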
Target sequence (P11712 whole entry, looked up): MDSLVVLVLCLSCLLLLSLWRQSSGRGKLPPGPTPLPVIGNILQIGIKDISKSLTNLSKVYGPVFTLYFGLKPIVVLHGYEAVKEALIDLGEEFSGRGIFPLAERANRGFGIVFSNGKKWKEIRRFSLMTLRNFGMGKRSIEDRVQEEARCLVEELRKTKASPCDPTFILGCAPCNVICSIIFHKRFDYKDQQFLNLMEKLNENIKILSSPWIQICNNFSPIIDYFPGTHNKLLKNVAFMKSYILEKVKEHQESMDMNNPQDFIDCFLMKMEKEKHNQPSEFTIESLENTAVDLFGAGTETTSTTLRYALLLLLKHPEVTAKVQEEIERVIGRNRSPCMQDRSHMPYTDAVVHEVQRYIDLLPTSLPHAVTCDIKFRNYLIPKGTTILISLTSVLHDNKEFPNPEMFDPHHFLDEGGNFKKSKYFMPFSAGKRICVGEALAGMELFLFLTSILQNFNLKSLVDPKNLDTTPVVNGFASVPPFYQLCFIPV
CYP2C9 activ = CYP2C9 (human) activation. hit rate 1.4% among 96,000. activation factor at 5 µM. P11712. AID 1024. recombinant CYP2C9, luciferin-H conversion, luminescence; active compounds read high; factor 1 = untreated enzyme, 0 = blocked;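 active means activation factor of 2 or more for CYP2C9 at a 5 µM dose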;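 further: 0 = sulfaphenazole-blocked wells and 1 = vehicle-only wells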
CYP2C19 act = activators of human cytochrome P450 2C19 | activation factor at 5 µM | AID 1025 | 96,000 tested, under 10 active | P33261 | recombinant CYP2C19, luciferin-H EGE luminescence; active compounds read high; 0 = fully inhibited enzyme, 1 = untreated enzyme;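 active means activation factor of at least 2 at 5 µM in the primary screen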;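 further: 0 = wells with 2.5 mM tranylcypromine and 1 = vehicle-only wells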
CYP2C19 inhib = blocks human cytochrome P450 2C19; CYP2C19 Supersomes, luciferin-H EGE luminescence, 30 min; inhibition, % at 5 µM; hit rate 21% among 96,000; AID 778;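 active means CYP2C19 inhibition above a set limit at 5 µM in the primary screen, cut at about 50% in these data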;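 further: plate controls were negative control wells for no effect and 2.5 mM tranylcypromine positive control for full effect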
Measles CPE = protection of cells from measles virus; Measles virus-infected cells, CPE protection, absorbance; protection (pct of control), % at 4 µM; hit rate 1.5% among 140,000; AID 841; in the data active means protection mostly above about 24%, no sharp cut-off; inactive means mostly below about 26%
* hit, by the source's call; . = no result given.

SMILES | CYP2C9 inhib | CYP2C9 activ | CYP2C19 act | CYP2C19 inhib | Measles CPE
Cc1ccc(N(C(=O)c2ccccc2Cl)C2=NC(C)CS2)c(C)c1 (centres undefined) | . | . | . | . | 5
O=C(c1ccc(S(=O)(=O)Nc2ccccc2)cc1)N1CCOCC1 | 8 | 0.9 | 0.8 | 19 | 2
CCOC(=O)c1c(C)[nH]c(C(=O)CN2C(=O)NC(C)(c3ccc(C)cc3)C2=O)c1C (centres undefined) | 75* | 0.3 | 0.2 | 83* | 3
Nn1c(SCc2csc(-c3ccccc3)n2)nnc1-c1cccs1 | -3 | 1 | 0.9 | 11 | 12
CC(=NC1CC1)c1c(-c2ccccc2)[nH]n(-c2nc3ccccc3s2)c1=O | 28 | 0.7 | 1.1 | -6 | 18
COC(=O)c1ccc(NC(=O)c2ccccc2N(C)S(=O)(=O)c2ccccc2)cc1 | 15 | 0.9 | 0.9 | 6 | 2
CCOc1ccccc1N1CCN(C(=O)C2c3ccccc3Oc3ccccc32)CC1 | 85* | 0.2 | 0.2 | 78* | 4
COc1ccc(CNC(=O)/C(C#N)=C2\N=C(NC(=O)c3cccs3)c3ccccc32)cc1 | . | . | . | . | 6
CCOC(=O)c1cc2sccc2n1CC(=O)OC | 23 | 0.8 | 0.5 | 49 | 29
Cc1ccc(N(CN2C(=O)NC(C)(C)C2=O)CN2C(=O)NC(C)(C)C2=O)cc1 | -3 | 1 | 0.5 | 51* | 10
CCN(CC)S(=O)(=O)c1cc(NS(=O)(=O)c2ccccc2)ccc1C | . | . | . | . | 5
COc1cc(-c2nn3c(COc4ccccc4)nnc3s2)cc(OC)c1OC | 25 | 0.7 | 0.9 | 12 | 4
CCOc1cc(CNc2ccc(N(C)C)cc2)cc(Br)c1OCC(=O)NC(C)(C)C | 96* | 0 | 0 | 96* | 20
COc1ccccc1NC(=O)CN(c1ccc(C)cc1)S(=O)(=O)c1c(C)n[nH]c1C | 96* | 0 | 0.3 | 70* | 21
Cc1[nH]n(-c2ccccc2)c(=O)c1/C=N/c1ccccn1 | 8 | 0.9 | 0.9 | 8 | 27
CCCCCCCCCC(=O)N/N=C(\C)c1cccnc1 | . | . | . | . | 4
O=C1CSC(=S)N1Cc1cccnc1 | 76* | 0.2 | 0.5 | 53* | 6
Cc1ccc(S(=O)(=O)Cc2ccc(C(=O)N3CCN(c4cc(C)ccc4C)CC3)o2)cc1 | 6 | 0.9 | 1 | -2 | 5
O=S(=O)(c1ccc(Cl)c(C(F)(F)F)c1)N1CCN(CC(O)COCC2CCCO2)CC1 (centres undefined) | -100 | 2* | 0.6 | 36 | 11
CCOc1ccccc1OCCOc1ccc(F)cc1 | -9 | 1.1 | 0.4 | 57* | 10
CCOc1ccc(NC(=O)N(CCN(C)C)C(C)c2ccncc2)cc1 (centres undefined) | 14 | 0.9 | 0.8 | 19 | 13
CCN(c1ccccc1)S(=O)(=O)c1ccc(F)cc1C | 10 | 0.9 | 0.3 | 67* | 9
CC(C)(C)C(=O)NC(Nc1cccc2cccnc12)C(Cl)(Cl)Cl (centres undefined) | 54* | 0.5 | 0.5 | 54* | 2
COc1cccc2c(=O)cc(C)n(CC(=O)Nc3cccc(C)c3)c12 | . | . | . | . | 8
CCCc1cc(=O)[nH]c(SCC(N)=O)n1 | -3 | 1 | 1 | 0 | 28
SMILES | CYP2C9 inhib | CYP2C9 activ | CYP2C19 act | CYP2C19 inhib | Measles CPE
CCOC(=O)N1CCN(C(=O)CN(c2cc(Cl)ccc2OC)S(=O)(=O)c2ccccc2)CC1 | 65* | 0.4 | 0.8 | 24 | 5
CCOC(=O)N1CCC(NC(=O)C2CCCCN2S(=O)(=O)c2ccc(F)cc2)CC1 (centres undefined) | 16 | 0.8 | 0.7 | 28 | 34*
CCN(CC)C(=O)CSc1nc2c(sc(=S)n2CC)c(=O)n1-c1ccccc1 | 34 | 0.7 | 0.6 | 36 | 5
Cc1cc(C)nc(NS(=O)(=O)c2ccc(Br)s2)c1 | 16 | 0.8 | 0.5 | 52* | 5
O=C(NC1CCCCC1)NC1(C(=O)NCCCN2CCOCC2)CCCCC1 | 0 | 1 | 0.9 | 8 | 11
CCOc1ccc(C(=O)NCC(=O)OCc2cc(C(C)=O)ccc2OC)cc1 | . | . | . | . | 7
O=S(=O)(NC1CC1)c1ccc(S(=O)(=O)N(Cc2ccccn2)C2CCCC2)cc1 | 71* | 0.3 | 0.4 | 62* | 5
O=C(OCC(=O)N1CCCCC1)c1c[nH]c(=O)[nH]c1=O | 89* | 0.1 | 1 | 1 | 5
CCOC(=O)c1ccc(-n2c(O)c(/C=N/NC(=O)C3COc4ccccc4O3)c3ccccc3c2=O)cc1 (centres undefined) | . | . | . | . | 24
COc1cc(/C=C(/C(=O)c2cccs2)c2nc3ccccc3[nH]2)ccc1O | 55* | 0.5 | 0.8 | 23 | 6
COc1ccc2sc(C)nc2c1NC(C)=O | 84* | 0.2 | 0.8 | 18 | 8
CCOC(=O)N1CCN(C(=O)C(NS(=O)(=O)c2cccc3nsnc23)c2ccccc2)CC1 (centres undefined) | 73* | 0.3 | 1.1 | -9 | 0
COc1ccc(-n2c(Cc3cccn3C)nnc2SCC(=O)Nc2cccc(F)c2)cc1 | 50* | 0.5 | 0.5 | 51* | 14
CCOC(=O)c1[nH]c2ccc(OC)cc2c1NC(=S)N1CCN(c2ccccc2)CC1 | . | . | . | . | 31*
COc1ccc(C2/C(=C(\O)c3ccc4c(c3)OCCO4)C(=O)C(=O)N2CCCN(C)C)c(OC)c1 (centres undefined) | 4 | 1 | 1 | 2 | .
O=c1[nH]c(=O)n(C2CCCO2)cc1Br (centres undefined) | 2 | 1 | 1 | -2 | 6
Cn1c(=O)c(=O)n(C)c2cc(S(=O)(=O)N3CCC(Cc4ccccc4)CC3)ccc21 | -2 | 1 | 1 | -3 | 4
COc1ccccc1N(CC(=O)N/N=C/c1ccc(OCC(=O)NCc2ccco2)cc1)S(=O)(=O)c1ccc(C)cc1 | 96* | 0 | 0.1 | 89* | 9
CSc1nsc(SC)c1NC(=O)Nc1ccccn1 | 45 | 0.5 | 0.5 | 50 | 2
CC1=C(C#N)CCC(=O)N1Cc1ccc(C)cc1 | 18 | 0.8 | 0.4 | 61* | 7
O=C(c1ccc(CNc2c(N3CCCC3)c(=O)c2=O)cc1)N1CCc2ccccc2C1 | 50* | 0.5 | 0.6 | 35 | 15
O=C(NC1CCCCCC1)C1CCN(S(=O)(=O)c2ccc(F)cc2)CC1 | -3 | 1 | 1 | 4 | 4
O=C(NC1(C(F)(F)F)NC(=O)N(CC2CCCCC2)C1=O)c1ccco1 (centres undefined) | 31 | 0.7 | 0.8 | 18 | 16
CC(=O)Nc1sc2c(c1CN1CCN(C)CC1)CCCC2 | -12 | 1.1 | 0.8 | 20 | 24
O=C(NCCN1CCCC1)c1ccc(CS(=O)(=O)c2c(Cl)cccc2Cl)o1 | -6 | 1.1 | 1.1 | -12 | 6
CCOC(=O)Nc1ccc2c(c1)N(C(=O)N(C)C)c1ccccc1CC2 | 92* | 0.1 | 0.3 | 72* | 9
CCCCn1c(SCC(=O)Nc2nnc(CC)s2)nc2ccccc2c1=O | 16 | 0.8 | 1 | 2 | 32*
CCOC(=O)c1c(NC(=O)c2ccco2)sc2c1CCCCC2 | 78* | 0.2 | 0.6 | 38 | 10
Cc1ccc(C(=O)N2CCc3ccccc32)o1 | . | . | . | . | 1
